Assay outcomes from PubChem.
RE007 growth inh: less growth of the S. pombe RE007 Vpr strain | AID 651644 | Potency, µM (titrated, usually from 92.2 µM), without a hit: at the top dose activity change, negative = less growth, actives largely listed as inhibitors | hit rate 0.21% among 360,000 | S. pombe RE007 Vpr strain, BacTiter-Glo ATP luminescence, 24 h; active = well fitted falling curve with a large enough effect; inconclusive = small, poorly fitted or top-dose-only effect; inactive = no such curve, though single readings can be large or run the other way; note: nearly all actives have a fitted effect of over 50% in size
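Fission yeast strain RE007, carrying one chromosomally integrated HIV-1 vpr copy, was seeded at OD 0.01 in PMG+AL medium with 23 nL pinned compound. After 24 h at 30 °C and 99% humidity, viability was read by BacTiter-Glo luminescence.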
LmPK inh: blocks Leishmania mexicana pyruvate kinase activity. Q27686. purified LmPK, Kinase-Glo ATP luminescence, 1 h. Potency, µM (top dose mostly 57.5 µM), without a hit: at the highest dose activity change, negative = inhibition, actives largely listed as inhibitors. hit rate 0.37% among 290,000. AID 1721
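ATP generated from ADP (0.1 mM) and PEP (0.5 mM) by 0.1 nM LmPK over 1 h at room temperature (pH 7.2 imidazole buffer) was detected by coupled luciferase luminescence. Values were normalized to uninhibited and no-enzyme wells.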
FBPA Giardia inh: blocks Giardia fructose-bisphosphate aldolase activity. hit rate 0.71% among 290,000. A8B2U2. purified Giardia FBPA. Potency, µM (titrated, usually from 59.6 µM), without a hit: top-dose activity, negative = inhibition, usual class: inhibitors; note: nearly all actives have a fitted effect of over 55% in size
Target sequence (A8B2U2 whole entry, looked up): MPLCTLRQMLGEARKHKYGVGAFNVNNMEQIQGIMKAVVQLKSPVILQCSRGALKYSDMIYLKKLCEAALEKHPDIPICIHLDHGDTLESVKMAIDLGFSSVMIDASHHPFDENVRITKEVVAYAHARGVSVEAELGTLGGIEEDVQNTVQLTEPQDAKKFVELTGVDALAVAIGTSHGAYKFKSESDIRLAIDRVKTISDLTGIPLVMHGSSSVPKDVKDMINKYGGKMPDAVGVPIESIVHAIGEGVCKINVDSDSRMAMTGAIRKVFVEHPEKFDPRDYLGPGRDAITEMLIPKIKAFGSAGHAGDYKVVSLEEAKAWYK
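40 nM FBPA preincubated 10 min at RT with compound (up to 57.5 uM final), then substrate plus GAPDH/TPI/NAD/arsenate coupling and diaphorase/resazurin added. Fluorescence read after 20 min at RT, 525/598 nm.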
Sm TGR inh: blocks Schistosoma mansoni thioredoxin glutathione reductase; Q962Y6; purified TGR, DTNB reduction, TNB absorbance 405 nm; hit rate 3% among 360,000; Potency, µM (titrated, usually from 114 µM), without a hit: top-dose activity change, negative = inhibition, hits mostly inhibitors; note: nearly all actives have a fitted effect of over 60% in size
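Kinetic colorimetric format: TGR-catalysed, NADPH-driven DTNB reduction monitored via TNB absorbance. Enzyme dispensed at 20 nM; compound exposure 15 min at room temperature before reaction start.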
TbPYK inhibitor: T. brucei pyruvate kinase inhibition. Q57TT1. TbPYK enzyme, Kinase-Glo Plus ATP luminescence, 45 min. Potency, µM (doses to about 76.8 µM), for the others: top-dose activity, negative = inhibition, most hits filed as inhibitors. hit rate 0.12% among 410,000. AID 624173; note: nearly all actives have a fitted effect of over 50% in size
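Activity of T. brucei pyruvate kinase was followed by Kinase-Glo Plus luminescence after the enzyme reacted 45 min at room temperature with 130 uM ADP (final) and substrate. Test compounds were added before ADP at multiple concentrations.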
An asterisk follows results filed as active; u = inconclusive; x = no result shown; [ ] = remark or other dose. Only some compounds are listed: those with a hit (about 3.3% of all), similar ones and a draw of the others. Unless noted, calls come from the whole dose curve; as a rule, active = well fitted curve in the direction sought with a large enough effect; inconclusive = small, poorly fitted or top-dose-only effect, or another doubt; inactive = no such curve, though single readings can be large; an effect the other way counts as inactive or inconclusive. % is set by controls: 0 for no effect and ±100 for the full control effect; potency is the fitted concentration of half-maximal effect.

SMILES | RE007 growth inh | LmPK inh | FBPA Giardia inh | Sm TGR inh | TbPYK inhibitor
CCOc1ccccc1C(=O)N[C@H](C(=O)Nc1nc2c(s1)CCCC2)C(C)C | 0% | 1% | -6% | -6% | 0%
COc1ccc(CCNC(=O)C23CCC(C)(C(=O)C2=O)C3(C)C)cc1OC (configuration not stated) | -2% | -2% | 4% | -5% | -3%
O=C(O)CCNc1cc2ccccc2cc1C(=O)O | -7% | 10% | 4.5µM* | 28% | -26%
CC(C)COCC(O)CC(Cc1ccccc1)C(=O)NN (configuration not stated) | 1% | -4% | 2% | 14%[57.1 µM] | 1%
CSc1sc(-c2n[nH]c(=S)n2C)c2c1C=CCC2 | -3% | -7% | u | 25µM* | u
CC1CN(Cc2c(O)ccc3c2oc(=O)c2ccccc23)CC(C)O1 (configuration not stated) | 5% | -1% | 16µM* | -22% | u
COc1ccc(NC(=O)CN(c2ccc(C)cc2)S(=O)(=O)c2cccs2)cc1OC | x | x | x | -17% | 1%
CCCc1ncc(C[n+]2ccccc2C)c(N)n1 | -17% | x | u | 45µM* | 5%
N#Cc1nc(-c2ccco2)oc1NCc1ccc(F)cc1 | 9% | 3% | 4% | 45% | 0%
CCN(Cc1ccc(N(C)C)cc1)C(C)C(=O)Nc1ccc(S(=O)(=O)N2CCCC2)cc1 (configuration not stated) | 6% | x | x | -26% | 0%
Cc1ccc(-n2ncc3c(=O)n(CC(=O)NC4CCCCC4)cnc32)cc1 | -8% | 3% | 0% | 3% | 0%
Cc1oc(-c2ccc(Cl)cc2)nc1CS(=O)CC(=O)NCc1ccccn1 (configuration not stated) | -1% | -2% | x | 40µM* | -2%
Cc1c(C#N)c(NC(=O)CCl)n(Cc2ccc(F)cc2)c1C | -5% | 9% | u | 4.5µM* | 2%
O=C1/C(=C/c2ccco2)Cc2ccccc21 | -18% | -23% | -10% | -30% | -11%
C#CCSc1nsc(SCC#C)c1C#N | 4% | 3% | 2% | 35µM* | -22%
O=C(NCCc1csc(-c2cccc(F)c2)n1)c1ccc(Br)o1 | x | x | x | -7% | -2%
CCn1c(SCC(=O)NCc2ccco2)nc2ccccc2c1=O | -6% | 9% | 1% | 45µM* | -1%
CC(=O)N1/C(=C/c2ccc(N(C)C)cc2)C(=O)c2ccccc21 | 4% | -9% | -10% | 28µM* | -9%
Cc1ccc(NC(=O)CCN2C(=O)c3ccccc3Sc3ncccc32)cc1 | -14% | -12% | x | 13µM* | -6%
CC(=O)Nc1ccc2c(c1)Cc1c-2cc(Cl)c(NC(C)=O)c1Cl | 2% | x | x | x | 4%
COC(=O)c1ccccc1NC(=O)c1sc(Cl)nc1C | -10% | -1% | 2% | -26% | -3%
CCNc1nn2ccccc2c1/C=C(\C#N)C(=O)OCC | x | 6% | 0% | 13% | 4%
COC(=O)C[C@@H]1C=C[C@@H](NS(=O)(=O)c2ccccc2OC)[C@@H](CO)O1 | 7% | x | x | x | x
COc1ccc(/C(C)=N/Nc2ccccc2Cl)c(O)c1 | 39% | -16% | -6% | 14µM* | 11%
COCCN1C(=O)N(c2ccccc2)C(=O)C1CC(=O)Nc1cc(OC)cc(OC)c1 (configuration not stated) | 3% | 1% | 15% | 7% | -3%
SMILES | RE007 growth inh | LmPK inh | FBPA Giardia inh | Sm TGR inh | TbPYK inhibitor
C#CCSc1nncn1C(=O)/C=C/c1ccccc1 | -12% | 0% | u | 71µM* | -2%
O=C(COC(=O)COc1ccccc1)NC1CCCC1 | 6% | x | x | 3% | 7%
Clc1cccc(-c2nc(-c3ccccn3)no2)c1 | u | 10µM* | 0% | 2% | -23%
CCN(CC)S(=O)(=O)c1cccc(C(=O)NCCc2ccccc2)c1 | 15% | x | x | x | 2%
C=C(C)CSc1nc(N)c(C#N)c(-c2ccc(C)cc2)c1C#N | -4% | 1% | -4% | 35µM* | 7%
COc1cccc(C(=O)NC(=S)Nc2cccnc2)c1 | -21% | -12% | u | 56µM* | -10%
Cc1nc2sc(C(c3cccc(F)c3)N3CCC(O)CC3)c(O)n2n1 (configuration not stated) | 11% | 4% | 3% | 6% | 0%
CCOc1ccc(NC(=O)N(C)CCc2c(C)nn(C)c2C)cc1 | x | x | x | 1% | 1%
Cc1c(Cl)cccc1N1CC(c2nc3ccccc3n2Cc2ccccc2F)CC1=O (configuration not stated) | x | x | x | 13% | 10%
O=C(/C=C/c1ccccc1Cl)c1ccc(O)cc1 | -5% | -11% | -1% | 45µM* | -5%
CN(C)c1nc(F)c(F)c(S(=O)(=O)c2ccccc2)c1F | 13% | -1% | 4% | 40µM* | 8%
Cc1cc(/C=C2\NC(=O)NC2=O)c(C)n1-c1ccc(N2CCOCC2)cc1 | -27% | -1% | -24% | u | -1%
CCC(NC(=O)C(C)NC)C(=O)N1CCCC1C(=O)NC1CCCc2ccccc21 (configuration not stated) | -15% | x | x | 32µM* | 1%
COc1cccc(CN2CCCN(S(=O)(=O)c3ccc(Br)cc3)CC2)c1 | -24% | 4% | 0% | 40µM* | -13%
O=C(O)Cn1cc(/C=C2\C(=O)NC(=O)N(Cc3ccco3)C2=O)c2ccccc21 | 3% | 9% | -9% | 5µM* | 1%
CCOc1cc(C2C(C#N)=C(N)OC(C)=C2C(C)=O)cc(Br)c1O (configuration not stated) | -5% | 5% | -29% | 50µM* | -7%
Cc1ccc2c(c1)n([O-])c1c([n+]2=O)CCCC1 | 0% | -4% | -5% | -3% | -11%
Cc1cc2c(NC(=O)Nc3ccc(C(C)(C)C)cc3)cccc2nn1 | 11% | 2% | u | -16% | 1%
O=c1[nH]c(=S)n(C2CC2)c(O)c1/C=N/Nc1cccc2ccccc12 | -22% | -2% | u | 35µM* | -7%
O=C(O)c1cccc(NC2=C(N3CCOCC3)C(=O)c3ccccc3C2=O)c1 | -16% | -19% | u | 45µM* | -2%
CCCC1=C(C(=O)OCC)C(c2ccco2)C(C#N)=C(N)O1 (configuration not stated) | 0% | 1% | -15% | 32µM* | 1%
O=C1c2ccccc2NC(c2ccc(-c3cccs3)o2)N1O (configuration not stated) | x | x | x | 32µM* | -8%
